Assay results published in PubChem BioAssay.
Activity calls are given as the source filed them.

Legend:
[1] = binders of probe aFSTL3 on microarray, primary screen, stem cell growth factor project, biochemical, small-molecule microarray, fluorescence 635/667 (AID 1064); details: higher = more signal;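 further: measures binding of the biotinylated anti-FSTL3 antibody to printed compounds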
[2] = binders from COS7 lysate, DM2A8 probe, primary screen, torsin A project, cell lysate, small-molecule microarray, fluorescence 635/667 (AID 1065); details: higher = more signal, COS7 lysate expressing mutant human TOR1A
[3] = binders of probe aFGF2 on microarray, primary screen, stem cell growth factor project, biochemical, small-molecule microarray, fluorescence 635/667 (AID 1067); details: higher = more signal;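 further: measures binding of biotinylated aFGF2 protein to printed compounds on slides; z-score merges feature fluorescence and signal-to-noise across triplicate slides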
[4] = binders of probe aFGF10 on microarray, primary screen, stem cell growth factor project, biochemical, small-molecule microarray, fluorescence 635/667 (AID 1071); details: higher = more signal;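 further: score merges 667 nm spot intensity and signal to noise from triplicate slides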
[5] = biological target: Neurogenic locus notch homolog protein 2 (Homo sapiens) (UniProt Q04721); assay: Notch2 binders on small-molecule microarrays, primary screen, biochemical, small-molecule microarray, 635 nm fluorescence, stem cell growth factors (AID 1073); details: Notch2 binding, higher = more signal
[6] = biological target: Pro-neuregulin-1, membrane-bound isoform (Homo sapiens) (UniProt Q02297); assay: NRG1 binders on small-molecule microarrays, primary screen, psychiatric disease protein project, biochemical, small-molecule microarray, fluorescence 635/667 (AID 1075); details: NRG1 binding, 635 nm fluorescence, higher = more signal;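 further: score combines 667 nm spot fluorescence with signal to noise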
[7] = system: Neuregulin-1 EGF-like domain; assay: binders of neuregulin-1 EGF-like domain, primary screen, biochemical, small-molecule microarray, 635 nm fluorescence (AID 1081); details: small-molecule microarray binding, higher = more signal;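 further: binding of the protein to compounds printed on small-molecule microarray slides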
[8] = FRG1 promoter luciferase signal modulators, primary screen, FRG1 inhibition for FSHD, cell-based, C2C12 myotubes, firefly/Renilla luciferase, luminescence (AID 1084); details: higher = more signal, called active from +8 up or from −8 down
[9] = binders of probe aFST on microarray, primary screen, stem cell growth factor project, biochemical, small-molecule microarray, fluorescence 635/667 (AID 1086); details: higher = more signal;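 further: score merges 667 nm fluorescence with signal-to-noise of each printed compound spot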
[10] = binders of probe aHhip on microarray, primary screen, stem cell growth factor project, biochemical, small-molecule microarray, fluorescence 635/667 (AID 1087); details: higher = more signal;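 further: score merges spot fluorescence at 667nm with spot signal to noise ratio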
[11] = system: PRMT1 (protein arginine N-methyltransferase 1); assay: PRMT1 binders on small-molecule microarrays, primary screen, biochemical, small-molecule microarray, 635 nm fluorescence (AID 1088); details: small-molecule microarray binding, higher = more signal;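 further: binding of Prmt1 protein to compounds spotted on small-molecule microarray slides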
[12] = yeast growth modulation, basal conditions, primary screen, YJM789 clinical isolate, OD600, 24 h (AID 1089);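 further: growth of clinical yeast isolate S. cerevisiae YJM 789 seeded 1000 cells per well; test concentration not given here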; details: S. cerevisiae YJM789 growth, higher = more signal, called active from +8 up or from −8 down
[13] = fission yeast growth modulation, primary screen, strain 972, OD600, 24 h, no modulator (AID 1090);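 further: basal condition with compound alone and no growth modifier present; test concentration not given here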; details: S. pombe 972 growth, higher = more signal, called active from +8 up or from −8 down
[14] = S. cerevisiae growth modulation with rapamycin, primary screen, strain BY4716, OD600, 96 h (AID 1091); details: higher = more signal, called active from +8 up or from −8 down; further: test concentration not given here
[15] = biological target: Torsin-1A-interacting protein 2 (Homo sapiens) (UniProt Q8NFQ8); assay: LULL1 binders on small-molecule microarray, primary screen, cell lysate, human LULL1 lysate, 635/667 nm fluorescence (AID 1092); details: hLULL1 lysate binding, 635 nm fluorescence, higher = more signal;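 further: probe is lysate of COS7 cells overexpressing human LULL1; score merges per-feature 667 nm fluorescence with signal-to-noise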
[16] = E. coli growth modulation, two-sided OD650, primary screen, E. coli filamentation project, strain DRC41, 24 h (AID 1093); details: OD650, 24 h, higher = more signal, called active from +8 up or from −8 down;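 further: MC1000 strain lacking acrAB efflux and sulA so SOS filamentation is blocked; test concentration not given here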
[17] = small-molecule microarray binders of probe aLefty2, primary screen, biochemical, biotinylated probe, 635/667 nm fluorescence (AID 1094); details: higher = more signal;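 further: score merges spot fluorescence near 667 nm with spot signal-to-noise ratio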
[18] = system: Noggin (protein binding on small-molecule microarray); assay: Noggin binders on small-molecule microarray, primary screen, biochemical, 635/667 nm fluorescence (AID 1095); details: 635 nm fluorescence, higher = more signal;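 further: score merges 667 nm feature fluorescence with signal to noise over triplicate slides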
[19] = biological target: Neurogenic locus notch homolog protein 3 (Homo sapiens) (UniProt Q9UM47); assay: NOTCH3 binders on small-molecule microarray, primary screen, biochemical, 635/667 nm fluorescence (AID 1096); details: NOTCH3 binding, 635 nm fluorescence, higher = more signal
[20] = small-molecule microarray binders of probe aEGFR, primary screen, biochemical, biotinylated probe, 635/667 nm fluorescence (AID 1097); details: higher = more signal;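 further: probe is a biotinylated anti-EGFR antibody binding compounds printed on slides; score combines fluorescence near 667 nm and signal to noise of each spot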

Neurogenic locus notch homolog protein 2 (Homo sapiens), sequence (Q04721 whole entry, looked up, canonical isoform): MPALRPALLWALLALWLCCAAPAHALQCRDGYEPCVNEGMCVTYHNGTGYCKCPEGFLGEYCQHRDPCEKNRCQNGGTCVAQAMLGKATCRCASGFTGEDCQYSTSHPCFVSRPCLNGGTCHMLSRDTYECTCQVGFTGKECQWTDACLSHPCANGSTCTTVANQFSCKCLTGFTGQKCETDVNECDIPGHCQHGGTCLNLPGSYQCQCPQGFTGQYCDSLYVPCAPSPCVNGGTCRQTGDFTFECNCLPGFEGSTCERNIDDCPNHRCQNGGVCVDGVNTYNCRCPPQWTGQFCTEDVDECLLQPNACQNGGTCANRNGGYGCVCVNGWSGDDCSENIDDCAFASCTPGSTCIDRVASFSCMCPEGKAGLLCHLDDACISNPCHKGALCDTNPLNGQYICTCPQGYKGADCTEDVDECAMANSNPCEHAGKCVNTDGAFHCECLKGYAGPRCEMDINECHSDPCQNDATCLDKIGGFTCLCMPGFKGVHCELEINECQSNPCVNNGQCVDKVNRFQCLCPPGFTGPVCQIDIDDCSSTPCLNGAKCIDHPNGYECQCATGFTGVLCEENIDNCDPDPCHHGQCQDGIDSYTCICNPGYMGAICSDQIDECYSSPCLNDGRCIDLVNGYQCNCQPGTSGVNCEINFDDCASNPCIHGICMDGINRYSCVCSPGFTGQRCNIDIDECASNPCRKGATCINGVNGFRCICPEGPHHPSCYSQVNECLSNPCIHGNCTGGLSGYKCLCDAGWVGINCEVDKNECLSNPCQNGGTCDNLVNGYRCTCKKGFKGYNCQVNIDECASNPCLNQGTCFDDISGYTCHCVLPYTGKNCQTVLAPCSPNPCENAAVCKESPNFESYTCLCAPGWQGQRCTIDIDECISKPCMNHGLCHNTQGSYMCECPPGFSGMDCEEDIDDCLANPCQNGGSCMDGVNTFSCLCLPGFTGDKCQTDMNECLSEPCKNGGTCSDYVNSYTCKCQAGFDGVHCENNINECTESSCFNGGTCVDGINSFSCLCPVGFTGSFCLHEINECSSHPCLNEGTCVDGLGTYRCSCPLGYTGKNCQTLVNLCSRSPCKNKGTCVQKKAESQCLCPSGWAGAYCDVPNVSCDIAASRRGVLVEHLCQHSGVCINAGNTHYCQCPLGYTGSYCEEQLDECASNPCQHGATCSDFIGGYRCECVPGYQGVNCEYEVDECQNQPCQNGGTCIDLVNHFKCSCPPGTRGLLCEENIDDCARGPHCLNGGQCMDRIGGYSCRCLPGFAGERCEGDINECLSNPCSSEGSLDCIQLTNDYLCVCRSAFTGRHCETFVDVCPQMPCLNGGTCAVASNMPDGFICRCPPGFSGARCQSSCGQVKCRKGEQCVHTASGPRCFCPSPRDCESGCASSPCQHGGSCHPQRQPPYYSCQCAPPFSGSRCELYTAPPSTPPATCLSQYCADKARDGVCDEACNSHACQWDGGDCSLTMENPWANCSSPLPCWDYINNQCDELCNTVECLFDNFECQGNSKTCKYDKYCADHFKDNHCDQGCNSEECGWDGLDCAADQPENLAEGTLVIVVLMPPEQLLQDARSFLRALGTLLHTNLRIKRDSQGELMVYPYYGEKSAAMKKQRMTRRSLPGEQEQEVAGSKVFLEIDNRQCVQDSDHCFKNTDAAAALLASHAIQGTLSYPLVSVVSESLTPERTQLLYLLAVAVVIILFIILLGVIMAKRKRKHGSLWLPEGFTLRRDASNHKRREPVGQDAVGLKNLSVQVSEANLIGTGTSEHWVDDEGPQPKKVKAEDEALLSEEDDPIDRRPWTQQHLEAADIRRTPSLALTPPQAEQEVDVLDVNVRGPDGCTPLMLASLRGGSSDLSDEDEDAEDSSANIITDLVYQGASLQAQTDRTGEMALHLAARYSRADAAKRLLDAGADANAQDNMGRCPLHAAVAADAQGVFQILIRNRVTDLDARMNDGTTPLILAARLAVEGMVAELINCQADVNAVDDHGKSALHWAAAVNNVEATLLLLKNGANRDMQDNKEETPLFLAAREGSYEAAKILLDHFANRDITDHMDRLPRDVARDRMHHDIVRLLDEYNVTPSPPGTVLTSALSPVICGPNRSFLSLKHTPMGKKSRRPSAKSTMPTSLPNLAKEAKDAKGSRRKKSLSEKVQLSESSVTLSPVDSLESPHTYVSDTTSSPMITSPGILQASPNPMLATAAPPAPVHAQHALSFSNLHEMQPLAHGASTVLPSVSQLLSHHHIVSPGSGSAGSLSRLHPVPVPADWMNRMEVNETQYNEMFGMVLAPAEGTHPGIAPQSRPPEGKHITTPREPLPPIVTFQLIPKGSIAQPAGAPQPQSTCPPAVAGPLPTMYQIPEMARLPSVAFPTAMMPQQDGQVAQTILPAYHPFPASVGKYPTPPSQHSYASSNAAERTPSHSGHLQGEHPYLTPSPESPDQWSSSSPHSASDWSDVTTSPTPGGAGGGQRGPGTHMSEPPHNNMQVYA
Neurogenic locus notch homolog protein 3 (Homo sapiens), sequence (Q9UM47 whole entry, looked up): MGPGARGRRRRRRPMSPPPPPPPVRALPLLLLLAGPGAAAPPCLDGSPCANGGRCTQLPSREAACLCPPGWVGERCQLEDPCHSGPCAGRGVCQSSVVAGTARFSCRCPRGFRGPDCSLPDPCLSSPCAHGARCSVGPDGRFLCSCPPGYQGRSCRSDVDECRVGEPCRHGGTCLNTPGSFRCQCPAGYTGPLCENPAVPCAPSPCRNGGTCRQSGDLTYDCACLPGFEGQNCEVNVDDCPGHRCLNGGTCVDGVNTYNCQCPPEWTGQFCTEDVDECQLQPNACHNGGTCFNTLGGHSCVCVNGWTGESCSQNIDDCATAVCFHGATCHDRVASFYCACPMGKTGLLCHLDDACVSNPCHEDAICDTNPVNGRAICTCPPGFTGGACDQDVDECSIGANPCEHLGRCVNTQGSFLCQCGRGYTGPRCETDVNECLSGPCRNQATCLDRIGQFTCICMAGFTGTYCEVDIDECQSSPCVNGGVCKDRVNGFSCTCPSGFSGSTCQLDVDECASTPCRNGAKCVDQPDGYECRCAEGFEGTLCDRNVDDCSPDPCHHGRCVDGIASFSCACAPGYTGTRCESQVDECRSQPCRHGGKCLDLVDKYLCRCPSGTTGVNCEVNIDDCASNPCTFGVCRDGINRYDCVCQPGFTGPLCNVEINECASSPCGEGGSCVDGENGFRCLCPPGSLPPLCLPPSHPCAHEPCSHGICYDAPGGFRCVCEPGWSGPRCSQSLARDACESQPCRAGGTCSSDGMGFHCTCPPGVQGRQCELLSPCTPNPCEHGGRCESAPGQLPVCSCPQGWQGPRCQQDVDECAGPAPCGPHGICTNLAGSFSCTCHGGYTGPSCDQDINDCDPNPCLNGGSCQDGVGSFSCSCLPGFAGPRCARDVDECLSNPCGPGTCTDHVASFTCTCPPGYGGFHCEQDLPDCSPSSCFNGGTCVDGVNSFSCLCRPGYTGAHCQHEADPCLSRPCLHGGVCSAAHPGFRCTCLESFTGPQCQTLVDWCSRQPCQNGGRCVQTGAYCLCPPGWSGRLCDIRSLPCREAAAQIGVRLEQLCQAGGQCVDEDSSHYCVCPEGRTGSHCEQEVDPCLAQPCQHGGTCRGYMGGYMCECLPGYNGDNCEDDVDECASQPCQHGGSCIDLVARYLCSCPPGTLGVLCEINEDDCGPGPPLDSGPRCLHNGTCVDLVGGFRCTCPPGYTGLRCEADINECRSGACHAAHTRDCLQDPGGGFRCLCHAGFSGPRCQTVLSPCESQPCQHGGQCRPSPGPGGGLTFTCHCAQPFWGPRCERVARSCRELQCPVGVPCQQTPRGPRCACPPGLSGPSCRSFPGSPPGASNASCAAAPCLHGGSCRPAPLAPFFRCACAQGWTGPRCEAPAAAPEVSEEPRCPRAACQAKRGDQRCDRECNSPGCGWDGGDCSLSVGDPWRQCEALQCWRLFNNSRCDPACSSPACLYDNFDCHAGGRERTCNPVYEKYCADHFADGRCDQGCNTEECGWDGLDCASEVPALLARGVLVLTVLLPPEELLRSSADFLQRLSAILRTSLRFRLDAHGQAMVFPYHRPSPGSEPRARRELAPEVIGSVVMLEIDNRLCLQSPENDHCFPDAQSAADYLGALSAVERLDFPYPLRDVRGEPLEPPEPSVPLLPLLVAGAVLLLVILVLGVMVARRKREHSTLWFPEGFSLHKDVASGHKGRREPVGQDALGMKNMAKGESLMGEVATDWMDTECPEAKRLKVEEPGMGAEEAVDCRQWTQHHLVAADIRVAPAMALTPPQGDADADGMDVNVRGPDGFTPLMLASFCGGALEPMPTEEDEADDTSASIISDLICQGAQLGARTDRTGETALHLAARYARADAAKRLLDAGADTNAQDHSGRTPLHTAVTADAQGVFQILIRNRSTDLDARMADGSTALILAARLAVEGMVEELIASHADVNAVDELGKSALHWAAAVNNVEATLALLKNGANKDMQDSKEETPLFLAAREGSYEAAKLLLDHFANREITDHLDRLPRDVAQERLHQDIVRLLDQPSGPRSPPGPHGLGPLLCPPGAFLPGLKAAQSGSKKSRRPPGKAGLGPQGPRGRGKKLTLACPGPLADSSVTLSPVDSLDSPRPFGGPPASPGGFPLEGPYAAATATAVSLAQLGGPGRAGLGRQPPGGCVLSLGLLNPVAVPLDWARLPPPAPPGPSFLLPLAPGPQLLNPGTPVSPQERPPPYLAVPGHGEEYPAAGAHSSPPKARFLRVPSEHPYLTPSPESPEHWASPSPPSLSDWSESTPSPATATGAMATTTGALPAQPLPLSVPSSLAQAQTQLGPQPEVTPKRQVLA

| Compound | composite z-score [1] | composite z-score [2] | composite z-score [3] | composite z-score [4] | composite z-score [5] | composite z-score [6] | composite z-score [7] | z-score [8] | composite z-score [9] | composite z-score [10] | composite z-score [11] | z-score [12] | z-score [13] | z-score [14] | composite z-score [15] | z-score [16] | composite z-score [17] | composite z-score [18] | composite z-score [19] | composite z-score [20] |
| --- | --- | --- | --- | --- | --- | --- | --- | --- | --- | --- | --- | --- | --- | --- | --- | --- | --- | --- | --- | --- |
| CC(C)C(=C=CC[C@H](O)c1ccc(OCCO)cc1)C[C@H](O)COCc1ccccc1 | -0.254 | 1.75 | -0.128 | 0.411 | -0.438 | 0.639 | 1.09 | -1.37 (inactive) | -0.0173 | -0.0994 | 1.23 | 1.09 (inactive) | -2.45 (inactive) | -0.668 (inactive) | 1.76 | 0.775 (inactive) | -0.119 | 1.51 | 0.229 | -0.166 |
| CC(C)[Si](C#C[Si](C(C)C)(C(C)C)C(C)C)(O[C@H](C)c1cn([C@H](C)c2ccccc2)nn1)C(C)C | -0.248 | 0.15 | -0.0402 | 0.357 | 0.814 | 0.3 | 0.528 | -1.64 (inactive) | 0.25 | -0.132 | 1.18 | -1.22 (inactive) | -2.35 (inactive) | -1.4 (inactive) | 1.11 | 0.723 (inactive) | 0.0137 | 0.5 | 0.987 | -0.0525 |
| C=CCNC(=O)[C@@H]1[C@H]2C(=O)O[C@H](c3ccccc3)[C@H](c3ccccc3)N2[C@H](c2ccc(O)cc2)[C@@]12C(=O)Nc1ccccc12 | -0.156 | 0.654 | -0.0521 | 0.0546 | -0.554 | 1.31 | 0.574 | 0.674 (inactive) | -0.0542 | -0.251 | 1.45 | 0.455 (inactive) | -1.32 (inactive) | 1.89 (inactive) | 2.8 | 2.14 (inactive) | -0.189 | 0.855 | 0.31 | -0.129 |
| [N-]=[N+]=NCc1ccccc1C[C@@]1(C(=O)NCc2ccccc2)N=C(c2ccc(OCCCO)cc2)O[C@@H]1c1ccccc1 | 1.16 | 0.997 | 0.0336 | 0.422 | 0.853 | 0.457 | 0.856 | -3.28 (inactive) | 0.551 | -0.191 | 0.475 | 1.06 (inactive) | 0.393 (inactive) | 32.7 (active) | 1.82 | 2.1 (inactive) | 0.247 | -0.41 | -0.0209 | 0.0139 |
| COc1ccc(/C=C/C(=O)c2cccc(OCC(=O)OC(C)(C)C)c2)cc1 | 0.158 | 0.0968 | -0.17 | -0.672 | -0.466 | 0.421 | 0.284 | 4.17 (inactive) | -0.126 | -0.226 | 0.898 | 0.0268 (inactive) | -2.14 (inactive) | 10.9 (active) | 1.21 | 0.328 (inactive) | -0.102 | -0.584 | -0.974 | -0.304 |
